An excerpt weighted towards active compounds, which were near 1.4% of everything screened.
TrxR1 substrate: rat thioredoxin reductase 1 substrate activity | O89049 | purified TrxR1 substrate turnover, NADPH consumption readout | Potency, µM (doses to about 114 µM), without a hit: at the highest dose activity change, negative = substrate turnover | actives 0.01% (n = 390,000) | AID 588456; note: potency is the fitted concentration of half-maximal effect; % is set by controls: 0 for no effect and ±100 for the full control effect; nearly all actives have a fitted effect of over 50% in size
Target sequence (O89049 whole entry, looked up): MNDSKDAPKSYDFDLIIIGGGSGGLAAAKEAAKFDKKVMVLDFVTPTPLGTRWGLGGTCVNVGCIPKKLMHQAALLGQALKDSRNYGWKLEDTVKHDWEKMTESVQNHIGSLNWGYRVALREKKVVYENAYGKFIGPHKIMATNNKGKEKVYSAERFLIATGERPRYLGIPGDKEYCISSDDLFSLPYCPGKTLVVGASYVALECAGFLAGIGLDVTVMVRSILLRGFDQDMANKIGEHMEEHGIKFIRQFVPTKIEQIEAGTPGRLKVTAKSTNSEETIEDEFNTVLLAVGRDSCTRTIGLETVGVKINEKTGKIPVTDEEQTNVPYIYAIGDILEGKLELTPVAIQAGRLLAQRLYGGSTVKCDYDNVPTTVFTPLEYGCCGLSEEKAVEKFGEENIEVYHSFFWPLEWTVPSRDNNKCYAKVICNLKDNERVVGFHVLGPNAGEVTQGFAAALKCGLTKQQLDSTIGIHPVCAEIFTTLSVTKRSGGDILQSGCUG
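Rat TrxR1, dispensed at 90 nM, was prereduced with 400 uM NADPH (final) for 5 min at ~22 deg C, then incubated with compound 15 min before 400 uM selenite. A first-read NADPH fluorescence drop versus no-compound background flagged substrates.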
AT treatment: potential ataxia-telangiectasia treatments restoring KAP-1 phosphorylation | F2112 A-T fibroblasts, KAP-1 phosphorylation AlphaLISA; neocarzinostatin DNA damage 30 min before lysis | actives 0.19% (n = 320,000) | Potency, µM (titrated, usually from 57.5 µM), without a hit: at the highest dose activation, actives largely listed as activators | AID 485349; note: potency is the fitted concentration of half-maximal effect; % of control where 0% means no effect; nearly all actives have a fitted effect of over 45% in size
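hTERT-immortalized A-T patient fibroblasts (F2112), 500 cells/well in OPTI-MEM, 1% FBS, got compounds for 60 min, then NCS for 30 min at 37C. Lysates were then assayed for phospho-KAP-1 by AlphaLISA (anti-pKAP1 donor, anti-KAP1 acceptor beads), 6 hr at 25C.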
Pin1 inhibitor: human Pin1 inhibition; Q13526; Pin1 FP peptide displacement, HiFluor488, 10 min; Potency, µM (highest dose often 115 µM), for the others: top-dose activity, negative = inhibition, most hits filed as inhibitors; actives 0.009% (n = 390,000); AID 504891; active = well fitted inhibition curve with a large enough effect in the polarisation, with a control signal flat, not every such curve was filed as active; inconclusive = small, poorly fitted or top-dose-only effect, or effect the other way, or a change in a side signal; inactive = no such curve, though single readings can be large or run the other way; the % refers to the polarisation; note: potency is the fitted concentration of half-maximal effect; % is set by controls: 0 for no effect and ±100 for the full control effect
rTrxR1 inhibitor: rat TrxR1 inhibition; O89049; recombinant rTrxR1, NADPH fluorescence consumption, selenite substrate; Potency, µM (highest dose often 114 µM), for the others: at the highest dose activity change, negative = inhibition, most hits filed as inhibitors; actives 1% (n = 390,000); note: potency is the fitted concentration of half-maximal effect; % is set by controls: 0 for no effect and ±100 for the full control effect; nearly all actives have a fitted effect of over 65% in size
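Rat TrxR1 (90 nM in the dispensed reagent) was pre-reduced with 400 uM NADPH for 5 min at room temperature, then incubated with compound for 15 min. After 400 uM selenite was added, NADPH fluorescence (Ex 340/Em 450 nm) was followed for 8 min.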
N370S GC mod: N370S glucocerebrosidase modulation, Gaucher chaperone candidate. P04062. N370S GC spleen homogenate, 4MU-glucoside fluorescence. Potency, µM (highest dose often 59.4 µM), inactives show at the top dose activity change, negative = inhibition, hits mostly inhibitors. actives 0.092% (n = 330,000). AID 2101;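 note: potency is the fitted concentration of half-maximal effect; 0% = full enzyme activity and -100% = no enzyme basal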
Akt phos inh: blocks phosphorylation of Akt | Neuro2A IGF-stimulated pAkt S473 HTRF, 20 min; hits give low values | activity change, % for hits at 50 µM | actives 0.32% (n = 360,000) | AID 651550; in the data active = activity change below about -80%; inconclusive = mostly about -51% to -80%; note: % is set by controls: 0 for no effect and ±100 for the full control effect
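Neuro2A cells in DMEM with 0.5% FBS, overnight at 37 deg C, given compound at single 50 µM final, then IGF (6 nM final) for 20 min at 37 deg C. Lysed; phospho-Akt Ser473 by HTRF after 24 h, 665/615 ratio.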
Starred values were filed as active, the others as inactive; i = inactive; ? = inconclusive; · = no result shown; [ ] = dose if it differs, or a comment. Unless noted, calls come from the whole dose curve; as a rule, active = well fitted curve in the direction sought with a large enough effect; inconclusive = small, poorly fitted or top-dose-only effect, or another doubt; inactive = no such curve, though single readings can be large; an effect the other way counts as inactive or inconclusive.

SMILES	TrxR1 substrate	AT treatment	Pin1 inhibitor	rTrxR1 inhibitor	N370S GC mod	Akt phos inh
O=S(=O)(/C=C/c1ccccc1)N1CCN(c2ccccc2)CC1	-10.4%	-3.4%	-1.5%	21.2%[57.1 µM]	2.2%	i
O=C(O)CCC(NC(=O)OCc1ccccc1)C(=O)O (stereo not given)	9.0%	1.5%	-9.0%	13.8%	6.5%	i
CCN1CCCn2c1nc1c2c(=O)n(C)c(=O)n1C	17.7%	-1.0%	-15.0%	79.4µM*	-9.9%	i
COc1ccc2nc(Nc3nc(CSc4nnnn4-c4ccccc4)cc(=O)[nH]3)nc(C)c2c1	-7.6%	-0.1%	0.7%	-8.7%	0.8%	-120.5%*
S=C(Nc1cccc(Cl)c1)Nc1cccc2cnccc12	-8.8%	28.4%	?	44.7µM*	?	i
CCCCN(C(=O)NC(=O)C1=C(N2CCOCC2)/C(=C/c2ccccc2)CC1)S(C)(=O)=O	112.1%	4.4%	-5.6%	14.1µM*	?	i
CCN(CC)CCC=C(c1cccs1)c1cccs1	13.4%	·	?	22.4µM*	·	i
COc1cc2oc(=O)c(CC(=O)N3CCCCC3)c(C)c2cc1OC	782.4%	·	3.5%	15.8µM*	·	·
COc1ccc(NC(=O)Cn2ncc(Cl)c(Cl)c2=O)cc1S(=O)(=O)N1CCOCC1	-3.0%	-1.2%	·	28.2µM*	0.3%	i
Cc1ccc(CCNC(=O)C2CCC(=O)N(Cc3ccccc3F)C2)o1 (stereo not given)	6.4%	5.2%	-8.3%	56.2µM*	-15.1%	i
O=C(Cc1ccc(Cl)cc1)NO	5.8%	·	·	5.5%	·	·
CC1CCn2c(nc3cc(C(=O)NCCc4ccccc4)ccc32)C1 (stereo not given)	-3.1%[57.1 µM]	·	-5.1%	18.8%[57.1 µM]	·	·
CCN(CC)CCN(C(=O)CCOc1ccccc1)c1nc2c(F)cc(F)cc2s1	2.1%	0.0%	0.6%	11.2µM*	-8.3%	i
CCCC(c1nnnn1CCOC)N(Cc1cc2cc(C)c(C)cc2[nH]c1=O)CC1CCCO1 (stereo not given)	-2.7%	-4.9%	-5.2%	7.1%	4.8%	i
COC(=O)C1=C(O)/C(=C\c2ccc(CNS(=O)(=O)c3ccccc3)o2)N=C1C	-7.8%	-6.5%	?	?	1.3%	i
O=C(C1=C(O)C(=O)N(CCN2CCOCC2)C1c1ccc(F)cc1)c1cccs1 (stereo not given)	-8.5%	9.5%	-1.6%	-8.6%	-4.0%	i
Cc1ccc(NS(=O)(=O)c2cc3c(cc2-c2ccsc2)NC(=O)CO3)cc1C	·	·	-5.6%	·	·	·
O=c1c2oc3ccccc3c2n(Cc2cccc(Cl)c2)c(=O)n1Cc1ccco1	7.5%	·	9.6%	14.4%	·	·
O=C1c2ccccc2C(=O)N1c1cccc(Cl)c1	·	·	-6.7%	·	·	·
CC(=O)N1CCc2cc(C(=O)CN3CCN(C(=O)c4ccco4)CC3)ccc21	-1.3%[57.1 µM]	13.4%	2.3%	15.8µM*	-4.8%	i
O=C(c1cnn(-c2ccc(F)cc2)c1-n1cccc1)N1CCN(c2cccc(Cl)c2)CC1	-1.5%	·	-5.1%	16.2%	·	·
Cc1c(Cl)c(C(=O)Nc2nc3ccccc3n2CCN2CCCCC2)nn1C	·	-1.3%	·	·	-4.8%	·
COC(=O)Nc1c(-c2ccccc2)nc2ccc(Cl)cn12	11.3%[57.1 µM]	-1.5%	-7.0%	23.1%[57.1 µM]	-5.9%	i
COc1cc2c(C(=O)O)c(C)n(-c3ccccc3)c2c2ccccc12	9.2%	?	5.2%	2.0%	?	i
O=C(O)Cc1sc(N/N=C\c2ccncc2)nc1-c1ccccc1	-7.9%	66.7%	91.4%	3.16µM*	-19.8%	i

Screening results deposited in PubChem BioAssay by National Center for Advancing Translational Sciences (NCATS).
